Shown are actives, neighbours in structure and some others; about 4.5% of the full set was active somewhere.
hgDAF12 agonist: H. glycines DAF-12 receptor agonists, primary screen, cell-based, luminescence, HEK293, GAL4 fusion, UAS-luciferase | activation, % at 6.8 µM | 1.8% of 370,000 active | HEK293 GAL4-hgDAF12 UAS-luciferase reporter, agonist luminescence; normalized to butyrate control | Nuclear hormone receptor DAF-12 (Heterodera glycines), GAL4 fusion | AID 687014, 2013;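 active = activation above a cutoff set at the mean of all screened compounds plus 3 SD, cut at about 10% in these data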
DAX1 inh-1: DAX1 (NR0B1) inhibitors on StAR promoter, primary screen, cell-based, luminescence, SF-1 (NR5A1), full-length DAX-1. HEK293T StAR-luciferase reporter, SF-1/DAX-1 repression relief. inhibition, % at 6.8 µM. 1.1% of 370,000 active;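 active = inhibition above the mean over all tested compounds plus 3 SD, cut at about 3.6% in these data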;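 also: higher inhibition means more luminescence from relief of DAX-1 repression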
FXN GAA850 act: FXN promoter activators, primary screen, cell-based, luciferase luminescence, HEK293 lucGAA850. HEK293 lucGAA850 FXN promoter luciferase reporter, 24 h; percent of 10 µM SAHA response. activation, % at 6 µM. 0.56% of 360,000 active;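 active = activation above the average of all compounds screened plus 3 SD, cutoff fixed separately per campaign, cut at about 7.5% in these data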
hcDAF-12 act: H. contortus DAF-12 nuclear receptor activators, primary screen, cell-based, luminescence, HEK293, lit1-tk-luc reporter; HEK293 hcDAF-12 lit1-tk-luc reporter; 0% DMSO, 100% Δ7-dafachronic acid; activation, % at 6.8 µM; AID 652067, 2013; 1.4% of 370,000 active;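 active = activation above the mean of all tested compounds plus 3 SD, cut at about 5.5% in these data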
ssDAF-12 act: S. stercoralis DAF-12 nuclear receptor activators, primary screen, cell-based, luminescence, HEK293, GRIP1 co-expression, lit1-tk-luc. 1% of 370,000 active. activation, % at 6.8 µM. HEK293 ssDAF-12/GRIP1 lit1-tk-luc reporter; % of 3 µM dafachronic acid response;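 active = activation above the mean over all tested compounds plus 3 SD, cut at about 0.9% in these data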
DAX1 inh-2: DAX1 (NR0B1) inhibitors, primary screen, cell-based, HEK293, Gal4-DAX1, luciferase luminescence; HEK293 Gal4-DAX1 luciferase reporter; inhibition, % at 6.75 µM; 0.99% of 340,000 active;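 active = inhibition above the mean over all tested compounds plus 3 SD, cut at about 4.2% in these data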;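 also: inhibition shows as a rise in luminescence from relieved DAX1 repression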
Target sequence (P51843 207-470 limits assumed): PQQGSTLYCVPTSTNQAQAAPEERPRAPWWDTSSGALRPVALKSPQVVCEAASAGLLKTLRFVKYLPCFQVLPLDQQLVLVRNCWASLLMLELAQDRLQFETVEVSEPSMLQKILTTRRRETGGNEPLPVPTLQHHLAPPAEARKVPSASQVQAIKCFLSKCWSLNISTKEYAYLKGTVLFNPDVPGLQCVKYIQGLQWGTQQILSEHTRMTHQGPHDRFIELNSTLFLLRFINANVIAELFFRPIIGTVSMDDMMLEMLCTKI
Numbers stand for hits; i = inactive; nt = no result given.

SMILES	hgDAF12 agonist	DAX1 inh-1	FXN GAA850 act	hcDAF-12 act	ssDAF-12 act	DAX1 inh-2
COc1ccc(CNC(=O)[C@H](C)NC(=O)C2CCN(C(=O)[C@@H](N)Cc3ccccc3)CC2)cc1	i	i	i	i	i	6.1
C(=NN1CCCCCC1)c1ccc2c(c1)OCO2	i	i	i	i	i	4.3
Cc1ccc(CONC(=O)c2ccccc2Cl)cc1	i	i	i	i	i	i
COC(=O)C1CN(Cc2ccccc2)CCS(=O)(=O)N1Cc1ccc(F)cc1 (stereo unspecified)	i	i	nt	i	i	nt
O=C(Nc1ccn(CCCNCC(c2ccccc2)c2ccccc2)c(=O)n1)OCc1ccccc1	i	i	i	i	i	4.4
COc1ccc2nc(NC(C)=O)sc2c1	12.3	i	i	i	i	i
CC(C)(C)NC(=S)NNC(=O)c1ccc2ncccc2c1	11	3.8	i	i	i	i
COc1ccc2c3c(cccc13)C(=O)CC2	i	i	i	i	i	i
O=S1(=O)N[C@@H](Cc2ccccc2)COc2cccc(N3CCC[C@H]3CO)c21	i	4.1	nt	i	i	nt
Cc1cc(=O)[nH]c(N2CCCCC2)n1	i	i	i	i	i	i
COc1ccc(CCNC(=O)CN(c2ccc(OC)cc2)S(C)(=O)=O)cc1	i	i	i	i	i	6.4
O=C(N/N=C/C=N/NC(=O)c1ccco1)c1ccco1	i	i	i	i	i	i
Cc1ccc(-c2cc(NC(=O)Cc3c(C)[nH]c4ccccc34)ccc2Nc2cccnc2)cc1	i	i	nt	i	i	nt
CC(C)c1ccc(C(=O)Nc2cccnc2)cc1	10	i	i	i	i	i
Cn1c(SCc2ccccc2)nnc1-c1ccco1	12.7	i	i	i	i	i
Cc1ccc(OCC(=O)N/N=C\c2cn(Cc3ccccc3)c3ccccc23)cc1C	i	i	i	i	1.0	i
Cc1ccccc1N(C)C(=O)C1CCCN1S(=O)(=O)c1cccc2cccnc12 (stereo unspecified)	i	i	nt	i	i	nt
CCCCNC(=O)Cn1cnc([N+](=O)[O-])n1	i	i	i	i	i	4.8
CSCCC(NS(=O)(=O)c1ccc2c(c1)oc(=O)n2C)C(=O)NCc1ccc(C)cc1 (stereo unspecified)	i	i	i	i	i	i
Cn1c(SCc2cccc(F)c2)nnc1-c1ccccn1	i	i	i	i	i	5.2
COc1ccc(S(=O)(=O)N2CCN(CC(=O)NC3CC3)CC2)cc1	i	i	i	i	i	i
Cc1ccc(NC(=O)CSc2nccn2C)cc1F	i	4.4	i	i	i	i
Cc1nc(SCc2ccccc2)nc2c1CCC2	10.9	i	i	i	i	i
Cc1cc(NS(=O)(=O)c2ccc(NC(=O)/C=C/c3ccc(C)o3)cc2)nc(C)n1	i	i	i	i	i	4.6
CC(C)[C@@H](C)/C=C/[C@@H](C)[C@H]1CC[C@@H]2[C@]1(C)CCC1[C@]23C=C[C@]2(C[C@@H](O)CC[C@]12C)N(C(=O)Cc1ccccc1)O3 (stereo partly specified)	i	i	nt	i	i	nt
SMILES	hgDAF12 agonist	DAX1 inh-1	FXN GAA850 act	hcDAF-12 act	ssDAF-12 act	DAX1 inh-2
CCc1ccc(NC(=O)Nc2ccc3c(c2)CCC3)cc1	i	3.7	i	i	i	i
CCCCOc1ccc(C(=O)Nc2ccc(C)cc2[N+](=O)[O-])cc1	i	i	i	i	i	i
CCc1nc2c(OCCC3CCCCC3)cccn2c1N(C)C(=O)c1cccs1	i	i	i	i	i	nt
CCOC(=O)N1CCN(C(=O)C[C@H]2C[C@@]3(C(=O)OC)C(=C[C@H](C4CCCC4)O[C@@H]3C)N(Cc3ccco3)C2=O)CC1	i	i	nt	i	i	nt
CN[C@H]1C[C@H]2c3[nH]c4c(-c5cccc(C)c5)cccc4c3CCN2C(=O)[C@H]1[C@H](C)O	i	i	nt	i	i	nt
CCOc1cccc2cc(C(=O)N3CC(C)OC(C)C3)c(=O)oc12 (stereo unspecified)	i	i	i	i	i	i
CCOc1ccc(N(CC(=O)NCC2CCCO2)C(=O)CCC(=O)Nc2nccs2)cc1 (stereo unspecified)	i	i	i	i	i	i
COC(=O)Cc1[nH]c(=O)[nH]c1C(=O)OC	i	i	i	i	i	4.6
COc1cc(C(=O)O/N=C(\N)c2ccc([N+](=O)[O-])cc2)cc(OC)c1OC	i	i	i	i	i	i
COC1=C[C@H](C(=O)NCc2ccc(Br)cc2)[C@H](C)[C@@H](c2ccccc2)CC1=O	i	i	nt	i	i	nt
Cc1cc(C(=O)NCCC2=CCCCC2)ccc1[N+](=O)[O-]	11	i	i	i	i	nt
CC1CCN(C(=O)COc2ncnc3ccccc23)CC1	i	i	i	i	i	i
O=P(C1=C(N2CCOCC2)/C(=C\c2ccccc2)CC1)(N1CCOCC1)N1CCOCC1	i	i	i	6.5	i	i
CCOc1ccc(NC(=O)CN(C)C(=O)c2cc(S(=O)(=O)N3CCCCC3)ccc2Cl)cc1OCC	i	i	i	i	i	i
CCOC(=O)[C@H]1[C@H]2COc3ccc(OC)cc3[C@@H]2N2C(=O)CN(CCc3c[nH]c4ccccc34)C(=O)[C@@]12C	i	i	i	i	1.0	i
CC(=O)OCCCN(C)CC/C=C1/c2ccccc2CSc2ccccc21	i	i	i	i	1.0	i
CN(C(=O)c1ccco1)c1nc(-c2ccccc2)cs1	11	3.7	i	5.9	i	i
CN(C)CCN(C(=O)c1ccc2ccccc2c1)c1nc2cc3c(cc2s1)OCCO3	i	3.7	i	i	i	i
COC(=O)[C@]12C[C@H](CC(=O)NCc3ccc(OC)c(OC)c3)C(=O)N(CCc3ccc(OC)c(OC)c3)C1=C[C@H](C(C)(C)C)O[C@@H]2C	i	i	nt	i	i	nt
CCCNC(=O)c1ccc2c(c1)S(=O)(=O)c1ccccc1C2=O	i	i	i	i	i	i
O=C(CSc1nnc(-c2ccco2)n1-c1ccc(Cl)cc1)Nc1ccccc1-c1ccccc1	i	i	nt	i	i	nt
